Experimental data taken from PubChem BioAssay (EPA / NIEHS).
Activity calls are given as the source filed them. Rule for the calls: active = hit-call score of the fitted dose curve at least 0.9, where 1 is the maximum; inactive = score below 0.9.

Columns and labels:
[1] = read-out: Thrombomodulin, THBD (gene 7056); assay: BSK_CASM3C_Thrombomodulin: BioMAP Diversity Plus: CASM3C Assay for Thrombomodulin Biomarker Activity (AID 2283051); conditions: primary human coronary artery smooth muscle cells; actives raise or lower the signal;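 note: thrombomodulin protein level measured by ELISA 24 h after dosing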
[2] = read-out: Tissue Factor, F3 (gene 2152); assay: BSK_CASM3C_TissueFactor: BioMAP Diversity Plus: CASM3C Assay for Tissue Factor Biomarker Activity (AID 2283052); conditions: primary human coronary artery smooth muscle cells; actives raise or lower the signal;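 note: cell surface tissue factor protein level read by ELISA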
[3] = read-out: Interferon-gamma inducible Protein 10 (IP10), CXCL10 (gene 3627); assay: BSK_hDFCGF_IP10: BioMAP Diversity Plus: hDFCGF Assay for Interferon-gamma inducible Protein 10 (IP10) Biomarker Activity (AID 2283053); conditions: primary human foreskin fibroblasts; actives raise or lower the signal
Summary of the method: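 Cells: human dermal foreskin fibroblasts. Exposure: 24 h post-dosing. Detection: IP-10 ELISA, with values expressed against DMSO controls and fitted in both directions.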

[4] = read-out: Urokinase-type plasminogen activator receptor (uPAR), PLAUR (gene 5329); assay: BSK_CASM3C_uPAR: BioMAP Diversity Plus: CASM3C Assay for Urokinase-type plasminogen activator receptor (uPAR) Biomarker Activity (AID 2283054); conditions: primary human coronary artery smooth muscle cells; actives raise or lower the signal;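 note: cell-surface uPAR protein level quantified by ELISA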
[5] = read-out: Vascular cell adhesion molecule 1 (VCAM1), VCAM1 (gene 7412); assay: BSK_CASM3C_VCAM1: BioMAP Diversity Plus: CASM3C Assay for Vascular cell adhesion molecule 1 (VCAM1) Biomarker Activity (AID 2283055); conditions: primary human coronary artery smooth muscle cells; actives raise or lower the signal;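 note: VCAM-1 protein level quantified by ELISA on the cells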
[6] = read-out: Collagen III, COL3A1 (gene 1281); assay: BSK_hDFCGF_CollagenIII: BioMAP Diversity Plus: hDFCGF Assay for Collagen III Biomarker Activity (AID 2283056); conditions: primary human foreskin fibroblasts; actives raise or lower the signal
Summary of the method: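 ELISA read-out of collagen III from human skin fibroblast cultures sampled 24 h post-dosing. Values were derived by bidirectional fitting relative to the DMSO vehicle control.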

[7] = read-out: Epidermal growth factor receptor (EGFR), EGFR (gene 1956); assay: BSK_hDFCGF_EGFR: BioMAP Diversity Plus: hDFCGF Assay for Epidermal growth factor receptor (EGFR) Biomarker Activity (AID 2283057); conditions: primary human foreskin fibroblasts; actives raise or lower the signal
Summary of the method: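 Dosing human primary skin fibroblasts, then measuring surface EGFR by ELISA at 24 h, gives the endpoint; gains and losses relative to DMSO were fitted in both directions.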

[8] = read-out: Interleukin-8 (IL8), CXCL8 (gene 3576); assay: BSK_hDFCGF_IL8: BioMAP Diversity Plus: hDFCGF Assay for Interleukin-8 (IL8) Biomarker Activity (AID 2283058); conditions: primary human foreskin fibroblasts; actives raise or lower the signal
Summary of the method: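 Cells used are human skin primary fibroblasts. Chemical is added, cultures run 24 h, then IL-8 is quantified by ELISA, and gain or loss versus DMSO control is fitted in both directions.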

[9] = BSK_hDFCGF_Proliferation: Cell Proliferation Assessment in the BioMAP Diversity Plus: hDFCGF Assay (AID 2283059); conditions: primary human foreskin fibroblasts;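 note: curves fitted for both rise and fall of signal versus DMSO baseline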
Summary of the method: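 Sub-confluent human foreskin fibroblast cultures receive test chemical […]. Relative cell number is quantified by sulforhodamine B staining (0.1%, after 10% TCA fixation) at 560 nm, with bidirectional fitting referenced to DMSO.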

[10] = read-out: Macrophage colony-stimulating factor (MCSF), CSF1 (gene 1435); assay: BSK_hDFCGF_MCSF: BioMAP Diversity Plus: hDFCGF Assay for Macrophage colony-stimulating factor (MCSF) Biomarker Activity (AID 2283060); conditions: primary human foreskin fibroblasts; actives raise or lower the signal
Summary of the method: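 Primary human foreskin fibroblasts dosed with chemical; 24 h later, M-CSF quantified by ELISA; curves fitted in both directions vs DMSO negative control.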

[11] = read-out: TIMP metallopeptidase inhibitor 1 (TIMP1), TIMP1 (gene 7076); assay: BSK_hDFCGF_TIMP1: BioMAP Diversity Plus: hDFCGF Assay for TIMP metallopeptidase inhibitor 1 (TIMP1) Biomarker Activity (AID 2283062); conditions: primary human foreskin fibroblasts; actives raise or lower the signal
Summary of the method: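 Human skin fibroblasts (primary), hDFCGF system; compound exposure 24 h; TIMP-1 by ELISA; bidirectional fit vs DMSO negative control; overt cytotoxicity by SRB in parallel wells.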

[12] = read-out: Monokine induced gamma interferon (MIG), CXCL9 (gene 4283); assay: BSK_hDFCGF_MIG: BioMAP Diversity Plus: hDFCGF Assay for Monokine induced gamma interferon (MIG) Biomarker Activity (AID 2283063); conditions: primary human foreskin fibroblasts; actives raise or lower the signal
Summary of the method: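 Chemicals were added to primary human foreskin fibroblast cultures, which were sampled 24 h later. MIG levels were then quantified by ELISA and responses fitted in both directions relative to DMSO.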

[13] = read-out: Matrix Metallopeptidase 1 (MMP1), MMP1 (gene 4312); assay: BSK_hDFCGF_MMP1: BioMAP Diversity Plus: hDFCGF Assay for Matrix Metallopeptidase 1 (MMP1) Biomarker Activity (AID 2283064); conditions: primary human foreskin fibroblasts; actives raise or lower the signal
Summary of the method: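 Human foreskin fibroblasts exposed to chemical for 24 h; MMP1 detected by ELISA, with DMSO as baseline for bidirectional fitting.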

[14] = read-out: Vascular cell adhesion molecule 1 (VCAM1), VCAM1 (gene 7412); assay: BSK_hDFCGF_VCAM1: BioMAP Diversity Plus: hDFCGF Assay for Vascular cell adhesion molecule 1 (VCAM1) Biomarker Activity (AID 2283065); conditions: primary human foreskin fibroblasts; actives raise or lower the signal;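 for AC50: VCAM-1 protein level quantified by ELISA after 24 h chemical exposure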
Summary of the method: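 Human foreskin fibroblast primary cells, chemical exposure 24 h; VCAM-1 by ELISA; bidirectional fit, DMSO = negative control/baseline.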

[15] = read-out: Plasminogen activator inhibitor-1 (PAI1), SERPINE1 (gene 5054); assay: BSK_hDFCGF_PAI1: BioMAP Diversity Plus: hDFCGF Assay for Plasminogen activator inhibitor-1 (PAI1) Biomarker Activity (AID 2283066); conditions: primary human foreskin fibroblasts; actives raise or lower the signal
Summary of the method: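 Fibroblasts from human foreskin were treated with test chemical. After 24 h, PAI-1 was measured by ELISA. Activity was fitted in both directions relative to DMSO.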

[16] = read-out: Intercellular Adhesion Molecule 1 (ICAM1), ICAM1 (gene 3383); assay: BSK_KF3CT_ICAM1: BioMAP Diversity Plus: KF3CT Assay for Intercellular Adhesion Molecule 1 (ICAM1) Biomarker Activity (AID 2283067); conditions: primary human keratinocytes with fibroblasts; actives raise or lower the signal
Summary of the method: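 ICAM-1 levels are measured by ELISA 24 h after dosing a primary human co-culture of keratinocytes and foreskin fibroblasts. Activity in either direction is fitted relative to DMSO vehicle.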

[17] = read-out: Interferon-gamma inducible Protein 10 (IP10), CXCL10 (gene 3627); assay: BSK_KF3CT_IP10: BioMAP Diversity Plus: KF3CT Assay for Interferon-gamma inducible Protein 10 (IP10) Biomarker Activity (AID 2283068); conditions: primary human keratinocytes with fibroblasts; actives raise or lower the signal
Summary of the method: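 ELISA read-out of IP-10 after 24 h chemical dosing of human skin primary co-culture (keratinocytes, foreskin fibroblasts). Gain or loss of signal relative to DMSO, bidirectional curve fit.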

[18] = BSK_KF3CT_SRB: Viability Assessment in the BioMAP Diversity Plus: KF3CT Assay (AID 2283069); conditions: primary human keratinocytes with fibroblasts;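 note: read 24 h after compound addition; fitted for both signal gain and loss against DMSO baseline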
Summary of the method: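 Overt cytotoxicity is assessed as total protein by sulforhodamine B staining in parallel human skin co-cultures at 24 h after dosing. DMSO serves as negative control and baseline.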

[19] = read-out: Interleukin-1 alpha (IL1a), IL1A (gene 3552); assay: BSK_KF3CT_IL1a: BioMAP Diversity Plus: KF3CT Assay for Interleukin-1 alpha (IL1a) Biomarker Activity (AID 2283070); conditions: primary human keratinocytes with fibroblasts; actives raise or lower the signal
Summary of the method: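 Readout is IL-1a level by ELISA, compared bidirectionally with DMSO as baseline. Cells: human keratinocytes co-cultured with foreskin fibroblasts, harvested 24 h post-dose.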

Measured: AC50

CC1(C)NC(=O)N(c2ccc([N+](=O)[O-])c(C(F)(F)F)c2)C1=O
inactive: all assays above

CC(O)CC(C)(C)O (configuration not stated)
active: [9] 14.1 µM
not listed: [19]
inactive: all other assays above

NCc1cccc(C2CCN(C(=O)c3ccc(C#Cc4ccccc4F)o3)CC2)c1
active: [1] 4.76 µM | [3] 8.64 µM | [4] 30.7 µM | [5] 15.9 µM | [6] 5.12 µM | [7] 12.6 µM | [8] 11.9 µM | [9] 5.81 µM | [10] 7.78 µM | [11] 11.8 µM | [12] 11.7 µM | [13] 11 µM | [14] 7.78 µM | [15] 7.77 µM | [16] 29.6 µM | [17] 12.4 µM | [18] 5.34 µM | [19] 12.3 µM
inactive: [2]

Oc1ccc2ccccc2c1
not listed: [19]
inactive: all other assays above

O=c1[nH]sc2ccccc12
active: [1] 4.73 µM | [2] 28 µM | [3] 4.08 µM | [4] 11.3 µM | [5] 10.7 µM | [6] 20 µM | [8] 20 µM | [9] 0.281 µM | [10] 3.22 µM | [11] 11.8 µM | [12] 5.92 µM | [13] 6.98 µM | [14] 1.82 µM | [15] 3.23 µM | [16] 20 µM | [17] 31.7 µM | [18] 35.7 µM | [19] 13.7 µM
inactive: [7]

Cc1cc(F)ccc1-c1cc(N2CC[C@@H](O)[C@H]2CO)ncc1N(C)C(=O)C(C)(C)c1cc(C(F)(F)F)cc(C(F)(F)F)c1
inactive: [1] | [7]
active: [2] 22 µM | [3] 14.9 µM | [4] 31.1 µM | [5] 25.4 µM | [6] 24.1 µM | [8] 18.4 µM | [9] 10.9 µM | [10] 11.1 µM | [11] 12.4 µM | [12] 15.8 µM | [13] 16.7 µM | [14] 12.6 µM | [15] 11.3 µM | [16] 26.3 µM | [17] 13.2 µM | [18] 13.5 µM | [19] 15 µM
